# Reference: PubChem BioAssay
# Calls of active or inactive are those of the source. Unless noted, no rule for the calls is given here.
# Legend:
# [1] = anti-His antibody binders, primary screen, artefact control for SMM control protein annotation, biochemical, small-molecule microarray, 635 nm fluorescence (AID 1128); settings: anti-His Alexa647 antibody binding, higher = more signal;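 also: score merges feature fluorescence with signal-to-noise for each printed compound spot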
# [2] = test system: Human papillomavirus type 1a E7 protein (residues 1-88); assay: HPV1a E7 small-molecule binders, primary screen, biochemical, small-molecule microarray, residues 1-88, 635 nm (AID 1129); settings: small-molecule microarray binding, fluorescence 635 nm; higher = more signal
# [3] = target: Focal adhesion kinase 1 (Homo sapiens) (UniProt Q05397); assay: small-molecule microarray binders of FAK, primary screen, biochemical, 635/667 nm fluorescence, BSA, DTT (AID 1130); settings: PTK2 binding, 635 nm fluorescence, higher = more signal;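 also: composite of spot emission at 667 nm and signal to noise over triplicate slides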
# Chain of Focal adhesion kinase 1 (Homo sapiens) (Q05397 whole entry, looked up): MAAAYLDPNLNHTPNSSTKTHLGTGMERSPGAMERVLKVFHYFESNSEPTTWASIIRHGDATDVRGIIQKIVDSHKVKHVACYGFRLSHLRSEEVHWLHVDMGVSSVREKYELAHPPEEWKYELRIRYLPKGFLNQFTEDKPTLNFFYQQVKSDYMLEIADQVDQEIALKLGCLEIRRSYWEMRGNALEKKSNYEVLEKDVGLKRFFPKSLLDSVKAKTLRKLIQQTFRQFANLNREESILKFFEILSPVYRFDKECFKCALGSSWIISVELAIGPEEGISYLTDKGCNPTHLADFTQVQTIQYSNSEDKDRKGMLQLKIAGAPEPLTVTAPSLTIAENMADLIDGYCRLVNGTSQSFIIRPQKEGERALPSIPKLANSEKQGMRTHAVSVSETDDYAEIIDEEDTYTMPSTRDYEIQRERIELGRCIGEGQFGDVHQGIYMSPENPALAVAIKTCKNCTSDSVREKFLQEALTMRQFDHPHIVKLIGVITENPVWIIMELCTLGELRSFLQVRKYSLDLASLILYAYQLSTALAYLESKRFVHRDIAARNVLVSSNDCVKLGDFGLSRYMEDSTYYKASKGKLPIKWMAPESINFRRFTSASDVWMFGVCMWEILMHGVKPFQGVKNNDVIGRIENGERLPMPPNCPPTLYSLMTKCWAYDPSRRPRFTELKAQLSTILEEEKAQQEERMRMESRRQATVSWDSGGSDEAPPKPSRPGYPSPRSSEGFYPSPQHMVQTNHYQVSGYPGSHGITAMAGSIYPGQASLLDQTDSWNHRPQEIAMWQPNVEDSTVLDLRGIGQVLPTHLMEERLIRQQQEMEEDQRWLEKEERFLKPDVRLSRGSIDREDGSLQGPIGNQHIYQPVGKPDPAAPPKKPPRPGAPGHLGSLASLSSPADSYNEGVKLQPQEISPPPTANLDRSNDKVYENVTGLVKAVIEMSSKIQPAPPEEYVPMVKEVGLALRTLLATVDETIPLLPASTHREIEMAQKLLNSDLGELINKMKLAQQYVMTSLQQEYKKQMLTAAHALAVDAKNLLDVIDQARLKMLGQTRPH
# [4] = test system: Fibrinogen (Alexa647-labelled); assay: fibrinogen binders on compound microarrays, profiling panel, artefact control for SMM control-protein annotation, biochemical, small-molecule microarray, 635/667 nm fluorescence (AID 1131); settings: fibrinogen-A647 binding fluorescence, higher = more signal;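 also: z-score merges 667 nm fluorescence with per-spot signal-to-noise over triplicate slides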
# [5] = target: Follistatin (Homo sapiens) (UniProt P19883); assay: follistatin binders on small-molecule microarrays, primary screen, biochemical, small-molecule microarray, 635/667 nm fluorescence (AID 1132); settings: FST binding, 635 nm fluorescence, higher = more signal
# Chain of Follistatin (Homo sapiens) (P19883 whole entry, looked up): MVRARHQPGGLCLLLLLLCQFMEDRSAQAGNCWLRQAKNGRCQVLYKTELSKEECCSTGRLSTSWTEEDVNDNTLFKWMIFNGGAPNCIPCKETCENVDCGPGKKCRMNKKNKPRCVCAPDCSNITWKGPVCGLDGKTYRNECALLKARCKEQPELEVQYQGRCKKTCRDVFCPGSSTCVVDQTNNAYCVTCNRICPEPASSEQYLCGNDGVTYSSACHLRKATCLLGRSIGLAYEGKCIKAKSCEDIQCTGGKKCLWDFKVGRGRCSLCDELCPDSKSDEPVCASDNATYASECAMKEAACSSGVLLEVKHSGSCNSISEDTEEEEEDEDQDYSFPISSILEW
# [6] = target: Fibroblast growth factor 2 (Homo sapiens) (UniProt P09038); assay: FGF2 binders on small-molecule microarrays, primary screen, biochemical, small-molecule microarray, 635/667 nm fluorescence (AID 1133); settings: small-molecule microarray binding, FGF2, fluorescence 635/667; higher = more signal
# Chain of Fibroblast growth factor 2 (Homo sapiens) (P09038 whole entry, looked up): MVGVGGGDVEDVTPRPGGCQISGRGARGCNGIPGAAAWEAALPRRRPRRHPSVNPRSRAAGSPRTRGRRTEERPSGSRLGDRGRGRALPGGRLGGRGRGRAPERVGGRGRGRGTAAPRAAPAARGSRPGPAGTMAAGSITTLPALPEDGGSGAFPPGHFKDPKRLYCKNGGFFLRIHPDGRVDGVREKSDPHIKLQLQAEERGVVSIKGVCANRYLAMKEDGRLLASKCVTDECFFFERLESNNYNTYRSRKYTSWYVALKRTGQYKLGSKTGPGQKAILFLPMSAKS
# [7] = mitochondrial membrane potential change in A549 cells, profiling panel, cell-based, JC-1 fluorescence, basal, 24 h, 100 nL (AID 1138); settings: higher = more signal;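 also: A549 lung adenocarcinoma cells under basal conditions with no added stimulus; test concentration not given here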
# [8] = test system: Lefty1; assay: Lefty1 binders on small-molecule microarrays, primary screen, biochemical, small-molecule microarray, 635/667 nm fluorescence (AID 1139); settings: small-molecule microarray binding, fluorescence 635/667; higher = more signal
# [9] = test system: wheat germ agglutinin (Triticum aestivum), Alexa647-labelled; assay: wheat germ agglutinin binders on compound microarrays, profiling panel, artefact control for SMM control-protein annotation, biochemical, small-molecule microarray, 635/667 nm fluorescence (AID 1140); settings: WGA-A647 binding, 635 nm fluorescence, higher = more signal;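 also: score merges 667 nm feature emission with signal to noise over triplicate slides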
# [10] = target: Luciferin 4-monooxygenase (Photinus pyralis) (UniProt P08659); assay: firefly luciferase enzyme inhibitors, primary screen, biochemical, luminescence, purified enzyme, 2006 set (AID 1141); settings: SteadyGlo luminescence, 30 min, higher = more signal, called active from +8 up or from −8 down;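 also: cell-free assay with purified firefly luciferase at 100 ng per well in PBS; test concentration not given here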
# Chain of Luciferin 4-monooxygenase (Photinus pyralis) (P08659 whole entry, looked up): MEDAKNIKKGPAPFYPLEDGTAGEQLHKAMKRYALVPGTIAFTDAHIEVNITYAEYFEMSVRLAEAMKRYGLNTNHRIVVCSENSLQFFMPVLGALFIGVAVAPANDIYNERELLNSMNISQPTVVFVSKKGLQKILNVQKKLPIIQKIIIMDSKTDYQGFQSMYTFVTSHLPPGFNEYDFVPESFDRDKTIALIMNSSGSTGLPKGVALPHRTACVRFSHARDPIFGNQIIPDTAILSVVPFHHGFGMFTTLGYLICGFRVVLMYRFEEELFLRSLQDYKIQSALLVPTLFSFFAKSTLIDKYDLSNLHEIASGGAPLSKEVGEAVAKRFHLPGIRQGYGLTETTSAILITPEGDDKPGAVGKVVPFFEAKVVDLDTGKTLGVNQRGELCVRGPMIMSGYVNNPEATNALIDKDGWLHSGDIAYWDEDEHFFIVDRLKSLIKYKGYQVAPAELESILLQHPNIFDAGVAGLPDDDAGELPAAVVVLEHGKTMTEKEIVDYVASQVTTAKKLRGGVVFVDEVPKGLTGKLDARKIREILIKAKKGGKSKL
# [11] = test system: Wnt5a (protein binding on small-molecule microarray); assay: Wnt5a binders on small-molecule microarray, primary screen, biophysical, 635/667 nm fluorescence (AID 1142); settings: 635 nm fluorescence, higher = more signal;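 also: fluorescence read at 667 nm with signal to noise per printed feature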
# [12] = cell viability in Huh7 cells, primary screen, cytotoxicity control for HCV replication inhibitor project, CellTiter-Glo luminescence, basal, 48 h (AID 1143); settings: Huh7 HCV replicon, higher = more signal, called active from +8 up or from −8 down;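 also: Huh7 hepatoma cells carrying a hepatitis C replication reporter with no stimulus; test concentration not given here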
# [13] = P. aeruginosa biofilm formation inhibitors, primary screen, PAO1 strain, BacTiter-Glo luminescence, LB-PBS (AID 1144); settings: 12 h, higher = more signal
# [14] = CREB reporter modulators without forskolin, primary screen, cell-based, PC12, CRE-LacZ reporter, unstimulated (AID 1145); settings: no forskolin, luminescence, 4.5 h, higher = more signal, called active from +8 up or from −8 down
# [15] = CREB reporter modulators under forskolin, primary screen, cell-based, PC12, CRE-LacZ reporter, forskolin-stimulated (AID 1146); settings: luminescence, 4.5 h, higher = more signal, called active from +8 up or from −8 down;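 also: PC12 cells with 6xCRE LacZ reporter stimulated by forskolin 10 µM; beta-galactosidase reporter signal reflecting CREB driven transcription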
# [16] = target: Streptavidin (Streptomyces avidinii) (UniProt P22629); assay: streptavidin binders on small-molecule microarray, primary screen, artefact control for SMM compound annotation, biophysical, 635/667 nm fluorescence (AID 1147); settings: streptavidin binding, higher = more signal;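 also: signal reflects streptavidin binding to arrayed compounds as a control protein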
# Chain of Streptavidin (Streptomyces avidinii) (P22629 whole entry, looked up): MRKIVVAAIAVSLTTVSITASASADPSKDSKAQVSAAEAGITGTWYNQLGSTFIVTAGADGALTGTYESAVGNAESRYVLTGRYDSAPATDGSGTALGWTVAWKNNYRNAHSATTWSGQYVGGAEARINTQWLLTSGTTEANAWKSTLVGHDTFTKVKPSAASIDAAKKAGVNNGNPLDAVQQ
# [17] = small-molecule binders of probe aInhba, primary screen, biochemical, small-molecule microarray, 635/667 nm fluorescence (AID 1148); settings: higher = more signal;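 also: score merges 667nm spot fluorescence with signal-to-noise for antibody binding to printed compounds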
# [18] = target: Torsin-1A (Homo sapiens) (UniProt O14656); assay: torsin A binders from cell lysate, primary screen, small-molecule microarray, wild-type, 635/667 nm (AID 1149); settings: COS7 hTOR1A-WT lysate, 635 nm fluorescence, higher = more signal
# Chain of Torsin-1A (Homo sapiens) (O14656 whole entry, looked up): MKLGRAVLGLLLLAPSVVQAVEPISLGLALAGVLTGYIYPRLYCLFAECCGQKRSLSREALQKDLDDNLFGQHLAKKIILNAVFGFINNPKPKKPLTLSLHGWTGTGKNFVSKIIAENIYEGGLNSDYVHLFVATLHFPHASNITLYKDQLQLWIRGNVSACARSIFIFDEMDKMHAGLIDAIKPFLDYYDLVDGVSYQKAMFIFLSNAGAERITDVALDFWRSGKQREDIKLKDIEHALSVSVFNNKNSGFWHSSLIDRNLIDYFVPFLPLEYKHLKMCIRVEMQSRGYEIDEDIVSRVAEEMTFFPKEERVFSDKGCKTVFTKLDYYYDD
# [19] = target: Torsin-1A (Homo sapiens) (UniProt O14656); assay: small-molecule binders of mutant TOR1A in lysate, primary screen, cell lysate, small-molecule microarray, COS7 lysate, 635/667 nm fluorescence (AID 1150); settings: COS7 hTOR1A mutant lysate, 635 nm fluorescence, higher = more signal;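 also: score pools 667 nm emission and signal to noise measuring lysate protein binding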
# [20] = test system: Sonic hedgehog protein (Shh); assay: small-molecule binders of Shh protein, primary screen, biochemical, small-molecule microarray, 635/667 nm fluorescence (AID 1151); settings: small-molecule microarray binding, 635 nm fluorescence; higher = more signal;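 also: Shh protein binding to compounds spotted on small-molecule microarray slides; score combines spot fluorescence intensity with signal-to-noise across triplicate slides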
SMILES,composite z-score [1],composite z-score [2],composite z-score [3],composite z-score [4],composite z-score [5],composite z-score [6],z-score [7],composite z-score [8],composite z-score [9],z-score [10],composite z-score [11],z-score [12],z-score [13],z-score [14],z-score [15],composite z-score [16],composite z-score [17],composite z-score [18],composite z-score [19],composite z-score [20]
COC(=O)c1ccc([C@H](NC(=O)c2ccccc2)[C@]2(C)C[C@H]2C2CCCCC2)cc1,0.494,1.18,0.591,0.707,0.412,-0.639,0.85,-0.41,1.21,1.51 (inactive),0.0477,-1.78 (inactive),-0.718 (inactive),0.394 (inactive),1.28 (inactive),1.08,0.166,-0.435,0.266,-0.999
CC(C)C[C@H]1NC(=O)[C@H](Cc2ccccc2)NC(=O)[C@@]23C(=O)N[C@@H](Cc4ccccc4)C2[C@H](C)[C@@]2(C)O[C@H]2C3/C=C/C/C=C\CNC1=O (stereo not given in full),0.701,0.475,0.899,0.315,0.927,1.01,-0.000177,0.376,0.658,-0.179 (inactive),0.116,-1.29 (inactive),0.338 (inactive),0.67 (inactive),0.105 (inactive),0.494,-0.0552,0.471,0.855,0.889
C#CCN=C(N)N,0.468,0.611,-0.0375,0.802,0.785,0.388,-0.317,0.858,0.299,0.523 (inactive),0.0311,-0.347 (inactive),0.214 (inactive),-0.0247 (inactive),-0.055 (inactive),0.314,0.0797,1.7,0.832,0.666
O=C1NC(=O)C2C1C=CC(C(O)c1cccc(O)c1)N2Nc1ccc(Cl)cc1Cl (stereo not given),0.33,-0.0332,0.263,-0.348,-0.127,0.0853,-0.812,-0.317,0.447,-0.259 (inactive),-0.125,-1.08 (inactive),-0.355 (inactive),0.629 (inactive),-0.45 (inactive),0.423,-0.13,-0.309,0.25,-1.14
CCCC[C@H]1OB(O)C[C@H]2C1=C(COC)C[C@H]1C(=O)C=CC(=O)[C@H]12,0.51,0.215,-0.0157,0.287,0.865,0.32,0.777,0.96,0.106,-3.03 (inactive),0.269,-1.06 (inactive),-0.229 (inactive),10.7 (active),6.12 (inactive),-0.045,-0.0552,0.283,-0.0615,1.63
